Source: the supplement of paper PMC12632987
Over roughly 2,300 sequences, “median log2 fold change of GCK-ALFA target abundance (FLAG IP / Myc IP barcode read proportion)” has its median near 0.095; the lowest 2% begin near -0.47. The sample holds the lowest values, similar sequences and a random draw of the others, so the mix is not that of the screen.

B1: LC3A_23_609 (protein)
chain: MYLIDFEVDLIGEPEEIEKIEKELLEALEEFLEENKDKIVDYEIEVEREELEDGRTYLSIRLKILIDGTREEAEALANEITTIASEIAPDAVISVEVEEV
B2: LC3A_147_509 (protein)
chain: YIVEIDIDLLVKNKVEEVKEKFKEIVEELKKKGYEVELEIEEEKIDENTYYVKVKITIKAETKEEAEEAANLTLDLLDKLEEELKEDILGSLISVEITEA
B3: LC3A_free_39_2183 (protein)
chain: SSEETKKLKEELLKLAEEEGEETKELAEKLIELIGEELERIKRLLELMKKLKEAGVDLKEALKEALELAEELKKKGKSKEEIAEAVLELMQDKYNLIPID
B4: LC3A_free_26_2149 (protein)
chain: DEFIDIVELDKAIDLLEELLKLLEENELASEEEKKLAKEALEEAKKETLESLKKALKLVEELLKLLKKNEKLPEETKKKLIKLAEEAIKHIKENIKIMES
B5: LC3A_3_1540 (protein)
chain: MDAAVAAALARLRAAGASAATLAAFEAAVAALRERGYDAALETLIAETDRLLGLSDALLLAFFEEVLELVETEDIDEEELIARIREIARTTLSEAEIEEL
B6: LC3A_28_1107 (protein)
chain: SSVDEENAKALAEAEKAAAAGEPAVITITVKSTDTQEDIDKKIETMEKIAEILKDVKDAAIIIDLDGEIPQEYLDKLADKGEEIEKKYPNITVIIALDEE
B7: LC3A_3_1662 (protein)
chain: AEELIEETLAWLREQGRSEETLEAAREAMTALKEKGYYEALETFAELLRELADLSDELLLELAEEVLELVETSDLDEESMTEEIREIARTIRSEAEIEEL
B8: LC3A_132_247 (protein)
chain: SEEELEKALEELKEILEKIVELLKAGKDPLPQIVKLEELAREIAKKLSLEETEKLVDEAIEYAEELFEKELDPNDEEARRTLDIIEMSLEGVLIEKELES
B9: LC3A_132_246 (protein)
chain: SEEEYKKALAELKEIIDKIVELLKEGKDPLPAIVELEEKAREIAEKLSLEETEKLVEETIEYAEKRFEEELDPNDEEARRTLDIIEMLLEGVLIEKELRS
B10: LC3A_132_248 (protein)
chain: SEEELKEALEELKEILEKIVEALKNGEDPLPLIVELEEKALEIAEKLSLEETEELIDEAKEYAEELFEEELDPNDEEARRTLDIIEMLLDGVLIEKELKS
B11: LC3A_28_830 (protein)
chain: SKIEERIAKFKAEAEAAKASQEPATLTITVTSEDTVEEAKKIAEAMKEEAEKLKDVPDIGIVIDTDGKIDPEVLKILTDTADEIEEKYPNVTVIIALPEE
B12: LC3A_23_622 (protein)
chain: MYKVTVEADTIATPEEAEKYIKLVKEKVEEIKEKYKDKIEEVKLEIEREELPDGTVYLHITVTIIVKDDEELAQKLKNELVDFFDKNIPNGVISYEIEKL
B13: LC3A_free_46_2410 (protein)
chain: YVAEIDVDALAETKEKAEEFAKKIEEAAKEIAKEYGIEVEIEVKISKDEDGTYFVEIEITLEAETKETLEKAVNELIDKIEEIAEELGVSIIISYEISEA
B14: LC3A_28_1055 (protein)
chain: SAVEEQIKKALEEAKELAAKGEEALIEIEIEEDDTEEDVEKKLKTIEEIAEINKDLPSTSIIVNVNNKNKEEVTKKFADLGDELEKKYPNVTVIIALSEE
B15: LC3A_28_1327 (protein)
chain: SELEEQLEKQRKEALELAEKGEDVLIEVTITPETTLEEAEELMEKLRELVKEVAPKVKVSIVVDVEGGVSQEVIDAIAEKADEIEKEYPNATVIIALDED
B16: LC3A_free_39_2199 (protein)
chain: SEEEEEEAEEEILELAEEEGEEALEAAEELLEELEGNLELVEAVLEQVKRAKEEGADVLELLKRLLELVRKLQEEGKSEEEIIEAIEEEADVIINLIPID
B17: LC3A_28_1010 (protein)
chain: MSVVEETKKEAEKALEEAKKGNDAYLEIKITKDTTLEEVKEIGKIIEETAKKISEIENVKLYIVVDDDSNEEKHNIILDKLDEIEKKYPNVSSIVAYTDE
B18: LC3A_3_1354 (protein)
chain: SEELIEEQIERLREAGFSEEVLEAARAAFEGLAAQGHEEGIELLTEALLKHKDAPEEKKLRVLNNLLAEVQANPNLTQEEVEELVKLADLDLAIEELDEE
B19: LC3A_132_313 (protein)
chain: SEKKYEEIKKKLEELLKEAEKNINDKEKVEELLKEIRKLLEEAEKELSPEQVKELYDFVADRLYKLSLKADEAGKEDVSLLLDAAAIEAASKALKAEKKI
B20: LC3A_28_1162 (protein)
chain: SAIEESIKAAFEELEKAIKEGKNGVITLKVPGDATEEDIERLIKALEEIAKKAEEHGINGILIDVDGGVKQEHIDRLAKAAEEIEKKYPKVTIIIALSDE
B21: LC3A_free_46_2347 (protein)
chain: YKAEIDIDLLAEDEETLKKAVEEIVEAAKKIAKKYNLKVNIEVEIEKLEDGSYYARIKITLEGETKEDVEAAVNELIDEIDKIAKKYNVAAIISYEIIKT
B22: LC3A_free_46_2352 (protein)
chain: VEAKIEIDLLADDKEKLEKAVEEIIKKIKEIAKKYGLEVEINYEISKLEDGSYYAKIEITLKGEDLEDVKKAVNELINEIEEIAEKYGVSAVISYEIEDV
B23: LC3A_free_0_2121 (protein)
chain: KKTVVELVVILDEKTSEEKAKEAYEELKEKAEELAEENGWEVEVKLDKVDGRHIITVTLTSDEPDIDKGLELERKLSEIAEEIAKKLGLDATIYSSVYLE
B24: LC3A_free_8_2531 (protein)
chain: NVQEMVDLALKELDKLEKIAVEKAKELGLSRTDILELELVIGSAKIDIIEASDKSVEEIYKLFKEELKEILEEAKKYGEELYKEVEKKAKEALKKMEEAK
B25: LC3A_28_1140 (protein)
chain: SALVEAAKAQIEADAEADKDEPEVLLRVTITSEMTVEQAREIMDHVEEVVEKLKDKEKIYIVVDATEPISQEVLDEIVERLEEIEKKYPNVSSIIALPED
B26: LC3A_28_1037 (protein)
chain: DELRRRAEEAVKEAEEQAKKGEEAVVTIKVGKLPTEEAKRIVREALERLIKISKKYGNVKISVVIDVDGDQELVDAIIDVAEEAEKKNPNLTVIIALSEE
B27: LC3A_23_605 (protein)
chain: MYKVEVIVDFIDKPEEAEKKVEELLKKVEELLKKHKDIVKDYEIKVTREALPDGTTYVEVEITIIIDGTKEEAEEIRNELESIASETLPNGVISSEVEEL
B28: LC3A_59_2035 (protein)
chain: SAEAEAAAARVRERGPSVDVVAEVFREVLEKNGLDPELARDLVAALVAVLVEAGLITAEEGAAIRAEADAAIDRLTDVDELVSELRVIILDALLKKNELE
B29: LC3A_141_361 (protein)
chain: ATKKETFTLTAKTEEEAIEVAEKIKEKIREFMEKTGAKEVKVTVTITAYNKKTGEVKTETIVETVTPENLDLFEEGLLIELLSYFEKGADEVKVTVTIES

What follows are binders tested against MAP1LC3A, Q9H492 (assay: median log2 fold change of GCK-ALFA target abundance (FLAG IP / Myc IP barcode read proportion) (log2 ratio); each designed protein is fused to an ALFA-tag nanobody in HEK293 cells to bring the named protein to FLAG-tagged glucokinase (GCK); Myc marks an untargeted standard; higher = target protein stabilised (more abundant)). Details: target protein: 3xFLAG-MCP-GCK-ALFA reporter; HEK293 landing pad (RPLP).
Protocol: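 LABEL-seq trans screen in HEK293 landing-pad cells. Each de novo designed 100-aa effector handle, binding the indicated effector (E3 ligase, DUB or autophagy protein), is fused to a constant NbALFA target handle and induced with 2 ug/mL doxycycline. A FLAG-MCP-GCK-ALFA target and a Myc-MCP standard reporter were transfected, and after 48 h circRNA barcodes were recovered by anti-FLAG and anti-Myc IP and sequenced. The value is the median across barcodes (at least 3 per design) of log2(FLAG/Myc read-proportion ratio), with the two transfection replicates pooled. Negative values mean degradation and positive values mean stabilisation of the target.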

Binder | median log2 fold change
B1 | -0.664
B2 | -0.0549
B3 | 0.066
B4 | -0.0408
B5 | 0.222
B6 | 0.154
B7 | -0.0559
B8 | -0.371
B9 | -0.415
B10 | -0.698
B11 | 0.132
B12 | -0.561
B13 | 0.0318
B14 | 0.0494
B15 | -0.563
B16 | 0.103
B17 | -0.515
B18 | 0.184
B19 | -0.171
B20 | -0.0306
B21 | -0.556
B22 | 0.204
B23 | 0.00278
B24 | -0.0124
B25 | -0.0164
B26 | -0.36
B27 | -0.868
B28 | 0.256
B29 | -0.0634
